# High-throughput results as filed in PubChem.
# This is one part of a sample in which hits are shown more often than they occur.
# Tg IFNy HTS = T. gondii growth inhibition under IFN-gamma; Toxoplasma gondii growth in IFN-gamma-treated host cells; hits give low values; activity change, negative = inhibition, % (concentration not given with the values); 69,000 compounds, 3.8% hits; AID 1259416; in the data active = activity change below about -70%, passing the limit was not always enough;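 note: host cells are HeLa cells infected with Toxoplasma gondii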
# * marks the source's active call; other numbers are inactive results; i = inactive; ! = repeats disagree.
SMILES,Tg IFNy HTS
Cc1ccc(-c2nc(CCNC(=O)c3ccc4c(c3)OCO4)cs2)cc1,317
NCC(c1cccs1)N1CCCCCC1 (centres undefined),21
O=C(O)c1ccccc1C1CCN(C(=O)CCCn2cncn2)C1 (centres undefined),-36
COCC1CN(C(=O)C2CCN(C(C)=O)CC2)CC12CCOCC2 (centres undefined),-12
Cc1ccc2c(c1)NC1(CCN(S(=O)(=O)c3ccc(C4CCCCC4)cc3)CC1)c1cccn1-2,-2
Cc1cccc(N2CCN(Cc3n[nH]c(=O)n3Cc3cccc(F)c3)CC2)c1C,66
O=c1c(Cc2ccccc2Br)c(-c2ccccc2)oc2ccccc12,-6
O=C(O)c1ccc(C2CCN(C(=O)Cc3cccnc3)C2)cc1 (centres undefined),-3
CC(=O)N1CC2(CCN(C(=O)c3cccc(N(C)C)c3)CC2)CC1C(=O)O (centres undefined),-25
CCc1cccc(NC(=O)C2=C(C)C(=O)OC23CCN(C(C)C)CC3)c1,60
COc1ccc(C(=O)N2CCc3c([nH]c4ccccc34)C2c2ccc(C)cc2)cc1 (centres undefined),i
O=C(NCC1CCN(Cc2ccncc2Cl)C1)C1CCCCC1 (centres undefined),-61
Cc1cccc(-c2nnc(-c3nc(NCCc4ccco4)c4ccccc4n3)o2)c1,-100*
COCCN1C(=O)CCc2cc(NS(=O)(=O)c3ccc(C)c(C)c3)ccc21,22
CSc1cccc(NC(=O)c2nc(Nc3cccc(C)c3)c3ccccc3n2)c1,-82*
COc1ccc(OC)c(CNC(=O)c2nc(N3CCOCC3)c3ccccc3n2)c1,-40
Cc1cnc(C(=O)N2CC[C@@H]3C[C@H](c4nccs4)O[C@H]3C2)cn1,2
Cc1ccc(N=Nc2c(-c3ccccc3)[nH]n(C(N)=S)c2=O)cc1,-105*
Cc1ccc(S(=O)(=O)Nc2ccc3c(c2)Cc2cc(Br)ccc2-3)cc1,-1
Cc1cccc(Nc2nc(-c3nnc(-c4cccc(C)c4)o3)nc3ccccc23)c1,-24
COc1ccc(S(=O)(=O)Nc2ccc3c(c2)C(=O)N([C@H](C)CO)C[C@H](C)[C@@H](CN(C)S(=O)(=O)c2ccc(Cl)cc2)OCCCC[C@H](C)O3)cc1,-113*
CS(=O)(=O)N1C[C@H]2CN(Cc3ccncc3)C(=O)[C@@H]2C1,-3
Brc1ccc(Nc2c3ccccc3nc3ccccc23)cc1,-92*
O=C(Nc1ccccc1C(=O)NCc1cccnc1)c1cc2ccccc2o1,-35
Cc1noc(CN(C)C(=O)c2cc(C(C)C)no2)n1,-6
SMILES,Tg IFNy HTS
O=C1CCCN1CCOc1ccccc1CN1CCN(C2CCCCC2)C(=O)C1,-14
O=C(CCCn1cncn1)N1CCCC(O)(CO)CC1 (centres undefined),-4
COc1ccc(-c2nc(NCCCN3CCCC(C)C3)c3ccccc3n2)cc1 (centres undefined),-47
COc1ccc2c3c(n(C)c2c1)[C@@H](CO)N(Cc1nccs1)CC31CCN(C(=O)CN(C)C)CC1,5
Cc1cc(C)n(-c2nc(C(=O)NCCOc3ccc(F)cc3)cs2)n1,11
CCN(CC)c1ncnc2c1cnn2CC(=O)NC1CCCCCC1,71
O=C1CC(c2ccccc2)C2(CCN(C(=O)c3cscn3)CC2)N1 (centres undefined),-2
O=C(NCc1cncc2c1CCN(Cc1ccccc1)C2)C1CC1,-7
C(=C1/CCCC2C(c3ccccc3)C3=C(CCCC3)OC12N1CCCC1)/c1ccccc1 (centres undefined),-13
COCC1c2c(cnn2CC2CC2)CCN1Cc1nccs1 (centres undefined),8
COc1ccccc1-n1nnnc1SCC(=O)Nc1c(C)ccc2nsnc12,18
CN(C)c1ccc(CNC(=O)Cn2ncc3c(N4CCOCC4)ncnc32)cc1,68
CCOc1ccccc1-c1nc(Cn2ccn3nc(-c4ccc(C)cc4)cc3c2=O)c(C)o1,29
CC(C)CN1CCO[C@H]2CCN(c3cnccn3)CC[C@H]21,5
Clc1ccc(CSc2nnc(-c3c[nH]c4ccccc34)o2)cc1,-58
CC1Cc2cc(CN(CCN(C)C)Cc3cccs3)ccc2O1 (centres undefined),68
O=C(NCC1CCCO1)c1csc(-c2ccc(N3CCCC3)nc2)n1 (centres undefined),-113*
O=C(NCc1cnn2cccnc12)c1ccccc1C1CCNC1 (centres undefined),12
CC(C)N(C(=O)NC(=O)c1csnn1)C(C)C,12
CCC(C(=O)OC)n1nc(C2CCNCC2)n(Cc2ccccc2)c1=O (centres undefined),-58
CC(=O)NC1CC2(CCN(c3ncccn3)CC2)Oc2ccccc21 (centres undefined),10
C[C@H](CO)N1C[C@H](C)[C@H](CN(C)C(=O)c2cnccn2)Oc2cc(C#CCC3CCCC3)ccc2S1(=O)=O,-100*
COc1cccc(CC2CN(C(=O)c3ccc(S(N)(=O)=O)cc3)CCO2)c1 (centres undefined),5
CC[C@@H]1C[C@H](C(F)(F)F)n2nc(C3CCN(C(=O)c4cc(C(C)C)on4)C3)cc2N1 (some centres undefined),242
Cc1ccc2nc(-c3ccc(Cl)c(C)c3)cn2c1,-97*
SMILES,Tg IFNy HTS
CCc1nc2cc(NC(=O)COc3ccc4nsnc4c3)ccc2n1C,19
Cc1oc(-c2ccccc2)nc1Cn1nnc(C(=O)Nc2ccc(F)c(F)c2)c1C,8
Cc1ccc(OCc2nc(Cc3nc(-c4ccccc4)oc3C)no2)cc1,-63
Cc1[nH]c(-c2ccc(F)cc2)nc1C(=O)O,-34
CC(=O)Nc1ccc(NC(=O)c2nc(-c3ccc(C)cc3)n3c2CCCCC3)cn1,-99*
Cc1cccc(-c2nnc(-c3nc(NCc4ccc(C)o4)c4ccccc4n3)o2)c1,-80*
Nc1nc(Cl)nc2c1ncn2[C@@H]1O[C@H](CO)[C@@H](O)[C@@H]1F,-74*
CCn1c(=O)c(-c2nc(-c3ccc(C)c(C)c3)no2)c(O)c2ccc(F)cc21,-21
CC(=O)N1CC(=O)N(c2ccccc2)CC12CCN(C(=O)C1CCOCC1)C2 (centres undefined),3
CN(CCNCCC(=O)Nc1cccc(Cl)c1)S(C)(=O)=O,6
CCOC(=O)C1CCC(CNC(=O)Nc2ccc(-c3nc(-c4ccccc4)co3)cc2)CC1 (centres undefined),30
COc1cccc(Cn2cc(NC(=O)C3(c4cc(C)cc(C)c4)CCOCC3)cn2)c1,-4
CC(=O)N1CCC2(CC1)CC(OCc1cccnc1)CO2 (centres undefined),-3
CCN1C(=O)CCc2cc(NS(=O)(=O)c3cc(F)ccc3F)ccc21,53
O=S(=O)(O)C(F)(F)F.O=S(=O)(O)C(F)(F)F.O=S(=O)(O)C(F)(F)F.[Bi],20
COc1ccc(-c2nc3c(s2)CN(S(=O)(=O)c2cc(F)ccc2C)CC3)cc1OC,-68
COc1cccc(-c2nc(CSc3nc4c(=O)[nH]cnc4n3-c3ccccc3)c(C)o2)c1OC,-54
Cc1occc1C(=O)N1CCC2(CC1)NC(=O)CC2c1cccnc1 (centres undefined),-2
C[C@@H]1CC=CC[C@@H](c2cccc(Cl)c2)NC(=O)[C@@H](Cc2ccccc2)N(C)C(=O)c2ccccc2O1 (mixture of isomers),-63
CSc1nc(-c2ccc(Cl)cc2)nc(N)c1-c1ccccc1,207
CC(C)c1noc(C(C)n2ccnc2C(C)(C)CN2CCOCC2)n1 (centres undefined),-3
CN(Cc1ccccn1)C(=O)C1=NOC2(CCN(S(=O)(=O)c3ccc(F)cc3)C2)C1 (centres undefined),-80*
Cc1ccc(-c2nc(Cn3nnc(C(=O)NC4CCCC4)c3C)c(C)o2)cc1,-101*
C#C[C@]1(O)CCC2C3CCc4cc(O)ccc4C3CC[C@@]21C (some centres undefined),-77*
CCCN(C)c1ccc(C(=O)N2CCC(N3CCOCC3)CC2)cn1,95
CCOc1ccc(S(=O)(=O)c2ccc(Cl)cc2)cc1,16
COCCN1C(=O)N(CCc2ccc(OC)cc2)C2(CCN(Cc3ccsc3)CC2)C1=O,-7
